# Measured values taken from PubChem BioAssay.
# Values without a mark were called inactive. Active and inactive are the calls of the source.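 Rule for the calls: active = fluorescence slope higher than the sample average by over 3 SD (cut at about -0.22 in these data, passing the limit was not always enough); inactive = the rest.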
# Molecular target: Voltage-gated potassium channel subunit beta-2 (Rattus norvegicus) (UniProt P62483)
# Assay: inhibitors of rat Kvbeta2 reductase activity – biochemical, NADPH fluorescence, primary screen (AID 622);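 note: slope of raw intensity against log time taken from 70 to 1610 s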
# Conditions: recombinant KvBeta, 4-cyanobenzaldehyde reduction, at 10 µM, stronger effect = higher value
# Chain of Voltage-gated potassium channel subunit beta-2 (Rattus norvegicus) (P62483 whole entry, looked up): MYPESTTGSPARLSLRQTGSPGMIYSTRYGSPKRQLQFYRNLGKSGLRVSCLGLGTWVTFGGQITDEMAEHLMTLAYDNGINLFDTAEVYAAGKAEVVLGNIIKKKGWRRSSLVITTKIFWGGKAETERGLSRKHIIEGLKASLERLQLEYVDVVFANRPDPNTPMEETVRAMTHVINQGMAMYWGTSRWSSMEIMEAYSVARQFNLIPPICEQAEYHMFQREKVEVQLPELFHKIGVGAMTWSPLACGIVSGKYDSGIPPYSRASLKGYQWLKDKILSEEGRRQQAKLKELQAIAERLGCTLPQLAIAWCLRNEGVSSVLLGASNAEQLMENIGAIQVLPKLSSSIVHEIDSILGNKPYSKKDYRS
row,Structure (SMILES),fluorescence slope
1,O=C(OCC(=O)c1cccs1)C1=COCCO1,-0.345
2,Cc1ccc(-c2cn3cccnc3n2)cc1NC(=O)c1ccc(Br)o1,-0.0541 (active)
3,Cc1cnc(NC(=O)CSc2nc3ccccc3c(=O)[nH]2)s1,-0.427
4,CCCCn1nnnc1NCc1cccs1,-0.52
5,CCCOc1cccc(NC(=O)c2c(-c3ccccc3)noc2C)c1,-0.534
6,CCC(=O)N1C(=O)CCN(C(C)=O)c2ccccc21,-0.381
7,O=C(NCc1ccc2c(c1)OCO2)C1CCC(CNc2c(N3CCCCC3)c(=O)c2=O)CC1 (stereo not given),-0.595
8,O=C(Cc1c(F)cccc1Cl)Nc1ccncc1,-0.334
9,CSc1nc(N2CCOCC2)c2ccccc2n1,-0.601
10,Nc1ccc(-n2c(N)c(C(=O)NCc3ccc4c(c3)OCO4)c3nc4ccccc4nc32)cc1,-0.476
11,COc1ccc(S(=O)(=O)Cc2ccc(C(=O)N3CCOCC3)o2)cc1,-0.615
12,Cc1sc2nc(SCC(=O)N3CCN(CCO)CC3)n(-c3ccccc3)c(=O)c2c1C,-0.456
13,CCc1ccc(C2CC(c3cccc(OC)c3)n3nc(N)nc3N2)cc1 (stereo not given),-0.599
14,CCCc1cc(C(=O)Nc2ccccc2C(=O)OC)no1,-0.629
15,COc1cccc(C(=O)Nc2c(C(N)=O)oc3ccccc23)c1,-0.545
16,Nc1nc2n(n1)C(c1cccc(Cl)c1)CC(c1ccc(F)cc1)N2 (stereo not given),-0.42
17,O=C(O)C1CCCN1c1ncnc2c1oc1ccccc12 (stereo not given),-0.503
18,Cc1cc(C)nc(NS(=O)(=O)c2ccc(NC(=O)Cn3c(=O)oc4ccccc43)cc2)n1,-0.577
19,CCCCn1c(CN(C)Cc2ccccc2)nc2c1c(=O)n(C)c(=O)n2C,-0.605
20,Oc1cccc(Nc2nc(NCC3CCCO3)c3ccccc3n2)c1 (stereo not given),-0.612

row,Structure (SMILES),fluorescence slope
1,Cc1ccc(-n2c(SCC3CCCCO3)nnc2-c2ccco2)cc1 (stereo not given),-0.413
2,Cc1ccc(S(=O)(=O)NCCSc2nnnn2-c2ccc(C(N)=O)cc2)cc1,-0.564
3,CCN1CCN(CCNC(=O)c2cn(C(C)c3ccccc3F)nn2)CC1 (stereo not given),-0.61
4,C(#Cc1ccccc1)Cn1nnc2ccccc21,-0.336
5,Cc1nccn1CCCN1C(=O)OC2(CCCCC2)C1(C)O (stereo not given),-0.522
6,CCOc1cc2[nH]c(=S)n(CC3CCCO3)c(=O)c2cc1OCC (stereo not given),-0.491
7,Cc1ccccc1Cn1ccc(NC(=O)c2cnn3c(C(F)(F)F)cc(-c4ccco4)nc23)n1,-0.613
8,O=C1c2ccccc2C(Nc2ccc3nc(-c4cccnc4)[nH]c3c2)N1Cc1ccco1 (stereo not given),-0.58
9,CCOc1ccc(N(CC(=O)NC2CCCC(C)C2C)S(=O)(=O)c2c(C)noc2C)cc1 (stereo not given),-0.612
10,CCOC(=O)Cn1ncc(-c2ccccc2)c1N,-0.48
11,CS(=O)(=O)N(CC(=O)Nc1cccc(F)c1)Cc1ccccc1,-0.467
12,Cc1cc(/C=N/n2cnnc2)c(C)n1-c1cccc(Cl)c1,-0.364
13,CCOC(=O)c1[nH]c(C)c(C(=O)Nc2ccc(C)cc2C)c1C,-0.585
14,CCOC(=O)n1c(SCC(=O)N(CC)CC)nc2ccccc21,-0.597
15,CCNc1ccc2c(Cl)cc(=O)oc2c1,-0.255
16,COCCCNC(=O)CCCn1c(=O)c2ccccc2n(CC(=O)Nc2c(C)cccc2C)c1=O,-0.505
17,CC(=O)NC(C)C(=O)OCC(=O)Nc1ccc(Br)cc1 (stereo not given),-0.246
18,O=C1c2ccccc2C(Nc2ccc(F)cc2F)N1CCN1CCOCC1 (stereo not given),-0.416
19,COC(=O)[C@H](CCSC)NC(=O)Nc1cc(C)ccc1C,-0.616
20,CC(=O)Nc1ccc(NC(=O)C(C)Oc2ccccc2F)cc1 (stereo not given),-0.65
